The nature of test [1]: Cell Viability - H-4-II-E (AID 543).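 Note: cells exposed to compound for 40 hours; nearly all actives have a fitted effect of over 35% in size.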 Note: potency is the fitted concentration of half-maximal effect. The method, boiled down: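 CellTiter-Glo luminescence (intracellular ATP) measured after 40 h compound exposure at 37 °C in H-4-II-E rat hepatoma cells seeded at 1500/well. Values are AC50s fitted with the standard Hill equation.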
Test [2] in a line: Cellular Toxicity (caspase-3) BJ (AID 658).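 Note: cells exposed to compound for 16 hours; 0% = DMSO basal and 100% = 10 µM staurosporine.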 The method, boiled down:
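Plated BJ cells (1000/well) rested 5 hr, received compound for 16 hr at 37 °C, then Caspase-Glo 3/7 reagent for 1 hr at room temperature before luminescence reading.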

The nature of test [3]: Cell Viability - LYMP2-021 (AID 974). For activity change, negative = cytotoxicity: % is set by controls: 0 for no effect and ±100 for the full control effect. Note: nearly all actives have a fitted effect of over 55% in size. Note: potency is the fitted concentration of half-maximal effect. The method, boiled down: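 AC50 values come from Hill-equation fits to CellTiter-Glo luminescence (ATP content), read after 24 hour compound exposure at 37 C of 2500 LYMP2-021 lymphoblastoid cells/well; tetraoctylammonium bromide as positive control.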
Test [4] is described as follows: Cell Viability - LYMP2-023 (AID 975).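 Note: cellular ATP measured by luciferase luminescence as viability proxy; plate controls were DMSO only for no effect and 92 µM tetraoctylammonium bromide control for full effect; nearly all actives have a fitted effect of over 55% in size.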 The method, boiled down:
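Intracellular ATP, read by CellTiter-Glo luminescence, reports viability after 24 hr compound exposure at 37 C. 2500 lymphoblastoid cells/well (LYMP2-023) seeded 5 hr beforehand; Hill fits give AC50; positive control tetraoctylammonium bromide.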

Test [5] in a line: Cell Viability - LYMP2-006 (AID 978). Note: % is set by controls: 0 for no effect and ±100 for the full control effect; nearly all actives have a fitted effect of over 60% in size. The method, boiled down: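 Human lymphoblastoid cells, 2500 per well, were preincubated 5 hr at 37 C, then exposed to compounds for 24 hr at 37 C in complete medium. Viability was read as intracellular ATP by CellTiter-Glo luminescence; AC50 from Hill-equation fits of qHTS concentration-response data.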
Test [6] in a line: Cell Viability - LYMP2-010 (AID 981). Note: % is set by controls: 0 for no effect and ±100 for the full control effect; nearly all actives have a fitted effect of over 55% in size. The method in brief:
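CellTiter-Glo ATP luminescence measured cytotoxicity after 24 h compound exposure at 37 C. LYMP2-010 cells were seeded at 2500/well, with tetraoctylammonium bromide as control; concentration-response curves gave AC50 values by the Hill equation.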

The nature of test [7]: Cell Viability - LYMP2-018 (AID 985).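 Note: plate controls were DMSO only for no effect and tetraoctylammonium bromide at 92 µM for full effect; nearly all actives have a fitted effect of over 50% in size.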 The method in brief:
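Viability read as CellTiter-Glo luminescence (cellular ATP) after 24 hr compound exposure at 37 C of 2500 LYMP2-018 lymphoblastoid cells/well, pre-plated 5 hr. Hill-equation modelling gave AC50.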

Test [8] has as its target Thyroid hormone receptor beta (Homo sapiens) (UniProt P10828). The test can be described thus: qHTS assay for small molecule agonists of thyroid hormone receptor beta signaling (AID 588545; calls by dose curve;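 note: 0% = DMSO only and 100% = 10 nM T3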). The method, boiled down: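 Stimulation of a TR-driven beta-lactamase reporter was quantified in GripTite HEK 293 cells. Compound series ran for 18 hrs; curves were normalized to T3 and DMSO controls and fitted to yield EC50.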

For test [9] the target is unchanged. The experiment in a line: qHTS assay for small molecule antagonists of thyroid hormone receptor beta signaling (AID 588547; active = well fitted inhibition curve with a large enough effect in the signal ratio, with a control signal flat, not every such curve was filed as active; the % refers to the signal ratio;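 note: cells stimulated with 0.4 nM T3 agonist during compound exposure; % is set by controls: 0 for no effect and ±100 for the full control effect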). The conditions noted are these: TR-UAS-bla HEK293, beta-lactamase ratio, antagonist mode, 18 h. The method in brief: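 TR-UAS-bla GripTite HEK293 cells in 2% charcoal/dextran FBS medium were preincubated 4 h at 37 C, given compound (0.59 nM to 92 uM) plus 0.4 nM T3 (final) for 18 h, then CCF4 for 2 h at RT; Hill fit gave IC50.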
Background: In qHTS, concentration-response curves come from the screen itself.

The target of test [10] is Voltage-gated inwardly rectifying potassium channel KCNH2 (Homo sapiens) (UniProt Q12809). The test can be described thus: qHTS Assay for Small Molecule Inhibitors of the Human hERG Channel Activity (AID 588834).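 Note: top concentration of the series differs between compounds; % is set by controls: 0 for no effect and ±100 for the full control effect; lower thallium flux fluorescence means stronger hERG block; nearly all actives have a fitted effect of over 50% in size.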 The method in brief:
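In hERG-transduced U2OS cells, dye-loaded for 1 hr at room temperature in dark, test compounds incubated 10 min at 37 °C before thallium stimulation. AC50 values derived by Hill modelling of concentration-response.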

Test [11] in a line: Cell Viability - NIH 3T3 (AID 541).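 For activity change, negative = cytotoxicity: plate controls were DMSO alone for no effect and tamoxifen positive control for full effect.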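 Note: cells exposed to compound for 40 hours; nearly all actives have a fitted effect of over 25% in size.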 Note: potency is the fitted concentration of half-maximal effect. The conditions noted are these: NIH 3T3 cell viability, qHTS; activity change, negative = cytotoxicity: at 92.2 µM (top of the series). The method in brief:
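Intracellular ATP (CellTiter-Glo luminescence, 20 min at room temperature) measured after 40 hr compound exposure at 37 °C of 1000 NIH 3T3 mouse fibroblasts/well in complete medium; AC50 derived by Hill-equation modelling of qHTS concentration-response curves.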

The nature of test [12]: Cellular Toxicity (caspase-3) Jurkat (AID 655).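 Note: cells exposed to compound for 16 h at 37 °C before reading.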 The conditions noted are these: Jurkat caspase-3 activation, luminescence; caspase-3 activation: at 92.2 µM (top of the series), DMSO = 0%, tamoxifen = 100%. The method, boiled down:
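Jurkat cells (5000/well) in complete medium were treated with compounds for 16 hr at 37 °C, then Caspase-Glo 3/7 luminescence was read after 20 min at room temperature. Data normalized to DMSO (basal) and 100 uM tamoxifen (100%); AC50 from Hill fit.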

A short description of test [13]: MultiTox-Fluor Cytotoxicity Assay - LYMP1-003 - Dead Cells (AID 961). Note: nearly all actives have a fitted effect of over 70% in size. Note: potency is the fitted concentration of half-maximal effect. The method, boiled down: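 Dead-cell protease release, detected as bis-AAF-R110 fluorescence at 485/520 nm, was measured in LYMP1-003 cells after 16 h compound treatment at 37 C. AC50 values came from Hill-modeled qHTS curves normalized to DMSO (0%) and 15 uM tetraoctylammonium bromide (100%).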

Test [14] is described as follows: Cell Viability - LYMP1-003 - Assay at 40 hr (AID 964). Note: % is set by controls: 0 for no effect and ±100 for the full control effect; nearly all actives have a fitted effect of over 60% in size. The method, boiled down: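 Viability is taken as cellular ATP, read by CellTiter-Glo luminescence after 40 h of compound exposure at 37 C. Cells: human lymphoblastoid line LYMP1-003 at 2500/well; AC50 values derived by Hill-equation fitting of concentration-response data.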
Test [15] is described as follows: Cell Viability - LYMP2-020 (AID 986).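 Note: plate controls were DMSO only for no effect and tetraoctylammonium bromide at 92 µM for full effect; nearly all actives have a fitted effect of over 55% in size.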 The method, boiled down: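 Cytotoxicity in qHTS format: luminescent ATP readout from CellTiter-Glo after 24 h compound exposure at 37 C in complete medium. LYMP2-020 lymphoblastoid cells were seeded at 2500/well; concentration-response data fitted to the Hill equation for AC50.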
Test [16] can be described thus: Cell Viability - LYMP2-022 (AID 987). Note: nearly all actives have a fitted effect of over 55% in size. Note: potency is the fitted concentration of half-maximal effect. The method in brief:
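Cytotoxicity read as decreased cellular ATP (CellTiter-Glo luminescence, 30 min room temperature) after 24 hours compound exposure of 2500 lymphoblastoid LYMP2-022 cells/well at 37 C. Concentration-response data fitted with standard Hill equation for AC50.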

Test [17] deals with Nuclear receptor ROR-gamma (Homo sapiens) (UniProt P51449). The experiment in a line: qHTS assay for small molecule antagonists of the retinoid-related orphan receptor gamma (ROR-gamma) signaling pathway (AID 651802).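 Note: CHO cells with doxycycline-induced ROR-gamma expression; luciferase reporter luminescence driven by ROR response element; % is set by controls: 0 for no effect and ±100 for the full control effect; nearly all actives have a fitted effect of over 60% in size.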 The method in brief:
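Luminescence (One-Glo, 30 min RT) measured 16 h after compound addition and doxycycline induction at 37C. Reporter: RORE-luciferase under TET-inducible ROR-gamma in CHO cells.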

The nature of test [18]: qHTS assay for small molecule agonists of the antioxidant response element (ARE) signaling pathway measured by Nrf2-dependant transcriptional activity (AID 720636; active = well fitted curve in the direction sought with a large enough effect in the repeat runs; an effect the other way counts as inactive or inconclusive;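 note: HepG2 cells with an ARE-driven luciferase reporter; % of control where 0% means no effect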). The method, boiled down: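 Attachment 6 hr at 37 C, then compound versus DMSO vehicle for 16 hr in ARE-luc HepG2 cells (1% dialyzed FBS); luminescence recorded 30 min after ONE-Glo addition at room temperature.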

Test [19] is described as follows: qHTS assay for small molecule activators of the nuclear factor-kappa B (NF-kB) signaling pathway (AID 651749; active = well fitted activation curve with a large enough effect in the signal ratio; the % refers to the signal ratio; note: % of control where 0% means no effect). The conditions noted are these: NF-kB-bla ME-180 cells, beta-lactamase FRET ratio, 16 h; active compounds read high. The method, boiled down:
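Human ME-180 cervical cells with an NF-kB-bla construct; compounds added via 23 nL pin transfer, DMSO as vehicle; incubation 16 hr. Reporter activity measured by FRET disruption.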

Test [20] is described as follows: qHTS assay for small molecule activators of the human pregnane X receptor (PXR) signaling pathway (AID 720659; call rule not given here; note: 0% is about no effect).

“And” between values parts separate entries of the source, which are not always exact repeats. Equal values may be shown once. A number with no mark means an inactive call. Records with an inconclusive call do not appear. The source made the active and inactive calls. Unless noted, calls come from the whole dose curve; as a rule, active = well fitted curve in the direction sought with a large enough effect; inconclusive = small, poorly fitted or top-dose-only effect, or another doubt; inactive = no such curve, though single readings can be large; an effect the other way counts as inactive or inconclusive.

10 compounds from PubChem BioAssay (NCATS) can be followed below.

Thyroid hormone receptor beta (Homo sapiens), sequence (P10828 whole entry, looked up): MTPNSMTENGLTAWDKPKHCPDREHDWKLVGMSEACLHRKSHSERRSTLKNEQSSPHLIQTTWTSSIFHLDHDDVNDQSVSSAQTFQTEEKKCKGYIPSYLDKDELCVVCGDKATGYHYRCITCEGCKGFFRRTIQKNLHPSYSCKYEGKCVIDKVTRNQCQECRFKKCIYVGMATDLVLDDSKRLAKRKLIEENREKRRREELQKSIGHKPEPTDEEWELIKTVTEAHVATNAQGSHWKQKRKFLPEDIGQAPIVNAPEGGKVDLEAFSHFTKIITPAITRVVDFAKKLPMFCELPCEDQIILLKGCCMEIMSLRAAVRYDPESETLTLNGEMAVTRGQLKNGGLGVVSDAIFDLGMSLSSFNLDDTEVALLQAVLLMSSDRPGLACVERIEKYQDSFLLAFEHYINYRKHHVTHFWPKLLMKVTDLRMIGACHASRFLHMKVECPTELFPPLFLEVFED
Nuclear receptor ROR-gamma (Homo sapiens), sequence (P51449 whole entry, looked up): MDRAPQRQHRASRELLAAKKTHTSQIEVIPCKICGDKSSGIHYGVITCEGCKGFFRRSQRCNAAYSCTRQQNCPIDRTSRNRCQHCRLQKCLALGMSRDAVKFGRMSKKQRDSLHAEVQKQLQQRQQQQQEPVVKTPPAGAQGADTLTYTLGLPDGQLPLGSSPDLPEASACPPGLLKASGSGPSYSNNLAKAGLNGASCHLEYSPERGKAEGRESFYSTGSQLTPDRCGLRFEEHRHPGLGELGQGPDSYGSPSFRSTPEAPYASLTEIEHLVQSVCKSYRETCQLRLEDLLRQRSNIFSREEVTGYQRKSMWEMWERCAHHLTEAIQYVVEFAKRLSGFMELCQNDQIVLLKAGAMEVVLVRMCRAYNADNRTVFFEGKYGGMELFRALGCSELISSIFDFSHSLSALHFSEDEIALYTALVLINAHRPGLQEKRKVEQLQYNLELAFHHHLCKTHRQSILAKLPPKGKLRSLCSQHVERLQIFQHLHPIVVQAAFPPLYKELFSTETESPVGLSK
Voltage-gated inwardly rectifying potassium channel KCNH2 (Homo sapiens), sequence (Q12809 whole entry, looked up): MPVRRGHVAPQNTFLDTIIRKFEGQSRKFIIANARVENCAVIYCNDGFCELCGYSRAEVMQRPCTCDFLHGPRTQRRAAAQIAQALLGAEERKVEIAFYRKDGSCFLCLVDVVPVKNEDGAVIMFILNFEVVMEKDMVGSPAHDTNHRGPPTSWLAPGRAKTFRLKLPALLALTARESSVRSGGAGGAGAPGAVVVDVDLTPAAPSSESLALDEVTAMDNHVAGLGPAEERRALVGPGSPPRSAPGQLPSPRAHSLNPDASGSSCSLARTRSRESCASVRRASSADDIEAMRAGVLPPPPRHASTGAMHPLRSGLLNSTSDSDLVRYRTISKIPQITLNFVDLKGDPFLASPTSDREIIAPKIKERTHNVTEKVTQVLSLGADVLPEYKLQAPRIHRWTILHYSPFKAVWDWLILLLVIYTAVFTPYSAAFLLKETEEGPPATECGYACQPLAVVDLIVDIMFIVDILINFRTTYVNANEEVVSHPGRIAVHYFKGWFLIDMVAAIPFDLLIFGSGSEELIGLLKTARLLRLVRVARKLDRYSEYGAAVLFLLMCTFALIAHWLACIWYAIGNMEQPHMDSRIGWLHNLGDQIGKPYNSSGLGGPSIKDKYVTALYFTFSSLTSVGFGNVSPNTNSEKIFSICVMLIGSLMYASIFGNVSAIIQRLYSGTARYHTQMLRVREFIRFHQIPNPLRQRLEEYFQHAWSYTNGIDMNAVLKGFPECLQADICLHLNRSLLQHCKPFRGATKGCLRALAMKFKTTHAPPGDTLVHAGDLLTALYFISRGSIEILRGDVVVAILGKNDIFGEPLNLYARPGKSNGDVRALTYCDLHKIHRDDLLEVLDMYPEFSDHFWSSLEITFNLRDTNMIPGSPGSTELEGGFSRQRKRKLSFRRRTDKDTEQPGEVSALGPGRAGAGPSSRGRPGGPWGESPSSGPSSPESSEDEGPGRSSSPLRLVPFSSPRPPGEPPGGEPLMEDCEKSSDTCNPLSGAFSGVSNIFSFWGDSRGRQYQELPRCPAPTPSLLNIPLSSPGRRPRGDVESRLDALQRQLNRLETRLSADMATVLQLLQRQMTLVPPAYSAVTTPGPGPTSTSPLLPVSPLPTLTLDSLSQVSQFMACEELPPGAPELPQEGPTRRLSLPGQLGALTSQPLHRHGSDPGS

Turning to `Nc1ccc(-c2ccc(N)c(Cl)c2)cc1Cl`, in [1], the Potency is 31.6 µM (active). Besides, the compound was called inactive in test [2]. The Potency result in [3], in test [4], in test [5], in [6], in [7] and in [8] was “inactive” each time. The Potency entry in test [10] is “inactive”. Further, the activity change % (negative = inhibition) in test [9] was -10.6% and -0.523%.
As for `CCOC(=O)C1OC1(C)c1ccccc1` (stereo not drawn), the Potency entry in [11], in test [1], in [13], in test [14], in test [4] and in test [5] was “inactive” in each case. Besides, the Potency result in test [6], in test [7], in test [15], in [16], in test [10] and in test [17] was “inactive” each time. Moreover, the Potency result in test [18] was “inactive”. The caspase-3 activation in test [12] was -2.16%. Further, in test [2], the compound was called inactive. The activity change % (negative = inhibition) in test [9] was 6.83%.
As to `Cc1ccc(N)c(N)c1`, the Potency in test [11] is 5.01 µM (active); in test [13] it was 15.8 µM (active); in test [3], 31.6 µM (active); in test [16] it was 12.6 µM (active). Moreover, the Potency entry in test [1], in test [8], in test [10] and in test [17] was “inactive” each time. In test [2], the compound was called inactive. For the same compound, the activity change % (negative = inhibition) in [9] is -28.6%. Further, in [19], the activation was -0.795%.
With `C=CCBr`, the Potency result in test [11], in [14], in test [3], in [5], in test [7] and in test [16] was “inactive” throughout. In addition, the Potency entry in test [8] and in test [17] was “inactive” throughout. In addition, in test [12], the caspase-3 activation was -0.133%. Also, the compound was classed as inactive in test [2] and in test [20].
With `Clc1ccccc1`, the Potency result in [11], in test [1], in [13], in test [3], in test [4] and in test [5] was “inactive” each time. Further, the Potency entry in [6], in [7], in [15], in [16], in [8] and in test [10] was “inactive” each time. In addition, the caspase-3 activation in test [12] was 1.44%. Further, the call in test [2] and in test [20] was inactive. Also, the activity change % (negative = inhibition) in test [9] is 8.57%.
For `BrCCc1ccccc1`, the Potency entry in test [11], in [1], in [4], in [5], in test [6] and in [7] was “inactive” throughout. Further, the Potency result in test [15], in test [16], in test [8] and in test [18] was “inactive” each time. For the same compound, the call in [2] and in test [20] was inactive. For the same compound, the activity change % (negative = inhibition) in test [9] is -8.86%. The activation in [19] was -1.06%.
Turning to `Cc1ccc(N)cc1C`, the Potency entry in test [11], in test [1], in test [13], in test [14], in test [3] and in test [4] was “inactive” each time. Moreover, the Potency entry in test [5], in test [6], in test [7], in test [15], in [16] and in test [8] was “inactive” each time. Further, the Potency entry in test [10], in test [17] and in test [18] was “inactive” in each case. The compound was classed as inactive in test [2] and in [20]. Further, the activity change % (negative = inhibition) in test [9] is 9.98%. In addition, in test [19], the activation is 0.0731%.
For `Cc1coc2c1CCC(C)C2` (stereo not drawn), the Potency entry in [11], in test [1], in test [13], in [14], in test [3] and in test [4] was “inactive” each time. Further, the Potency entry in test [5], in test [7], in [15], in test [16], in [8] and in [10] was “inactive” each time. Further, the Potency result in [18] is “inactive”. In addition, the caspase-3 activation in test [12] was 0.203%. Also, in test [9], the activity change % (negative = inhibition) was 22.1%. The activation in [19] was -0.0074%.
As to `O=NN1CCCCC1`, the Potency result in test [11], in [1], in test [13], in test [14], in test [3] and in test [4] was “inactive” each time. The Potency entry in test [5], in test [7], in test [15], in [16], in [8] and in test [10] was “inactive” in each case. The Potency result in test [17] and in [18] was “inactive” each time. Moreover, the caspase-3 activation in test [12] was 1.18%. In addition, the activity change % (negative = inhibition) in test [9] is 8.23%. Also, in test [19], the activation is -0.849%. Also, in test [20], the compound was classed as inactive.
In the case of `CCN(CC)N=O`, the Potency entry in [1], in test [13], in [14], in test [3], in test [5] and in test [6] was “inactive” each time. The Potency result in [7], in [15], in test [16], in test [8], in [10] and in [17] was “inactive” throughout. The Potency result in [18] was “inactive”. Also, the caspase-3 activation in test [12] is 1.16%. Further, the outcome in test [2] and in test [20] was inactive. For the same compound, the activation in test [19] is 0.914%.
